Results as given in PubChem BioAssay.
“And” between values parts separate entries of the source, which are not always exact repeats. Identical values can stand only once. Results filed as inconclusive are left out. The source made the active and inactive calls. Rule as the data show it, unless noted: active = inhibition above about 80%; inactive = the rest.

Columns and labels:
[1] = growth inhibition of DIPG cells – cell-based, MIPE4.0 library, CellTiter-Glo luminescence, qHTS (AID 1347066; cut-off not given, nearly all actives have AC50 up to about 30 µM;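 also: cells exposed to compound for 48 hours before readout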); conditions: SU-DIPG-VI viability, CellTiter-Glo ATP luminescence
[2] = galactose survival enhancers in mitochondrial complex I cybrids – cell-based, galactose medium, ATP luminescence, primary screen (AID 1645843;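 active = z-score of at least 1.8 in each of two replicates, scored against plate mean and spread of sample wells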;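 also: positive z means more ATP and so rescue of galactose-driven cybrid death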); conditions: complex I mutant cybrid cells, 72 h, stronger effect = higher value
[3] = viability loss in pontine glioma line – cell-based, JHH-DIPG-1, MIPE4.0, CellTiter-Glo, qHTS, dose response (AID 1347062; cut-off not given, nearly all actives have AC50 up to about 27 µM;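 as to AC50: cells exposed to compound for two days before readout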); conditions: JHH-DIPG-1 viability, CellTiter-Glo ATP luminescence
[4] = viability loss in pontine glioma line – cell-based, SU-DIPG-IV, MIPE4.0, CellTiter-Glo, qHTS, dose response (AID 1347063; cut-off not given, nearly all actives have AC50 up to about 30 µM;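 also: compound exposure lasted 48 hours before the viability readout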); conditions: CellTiter-Glo ATP luminescence
[5] = growth inhibition, single agents and combos, LFS_MB_1R, cell-based, cisplatin or BGB combos, synergistic combos for chromothripsis tumors (AID 1671452); conditions: LFS_MB_1R medulloblastoma cells, stronger effect = higher value;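 also: cells exposed for 96 hours before readout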
[6] = growth inhibition, single agents and combos, CRL2098, cell-based, BGB or cisplatin IC20 combos, synergistic combos for chromothripsis tumors (AID 1671454); conditions: CRL2098 osteosarcoma cells, drug combinations, stronger effect = higher value;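 also: cells exposed for 96 h before readout; 0% = vehicle DMSO and 100% = killing by high DMSO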
[7] = growth inhibition, single agents and combos, HD-MB03, cell-based, BGB or cisplatin IC20 combos, synergistic combos for chromothripsis tumors (AID 1671455; in the data active = inhibition above about 83%;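 also: 0% = vehicle DMSO and 100% = high DMSO as cytotoxic control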); conditions: HD-MB03 medulloblastoma cells, stronger effect = higher value
[8] = growth inhibition, single agents and combos, UWB1.289, cell-based, BGB or cisplatin combos, synergistic combos for chromothripsis tumors (AID 1671456); conditions: UWB1.289 ovarian carcinoma cells, stronger effect = higher value;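 also: cells exposed to compound for four days; 0% = vehicle DMSO and 100% = killing by high DMSO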
[9] = growth inhibition, single agents and combos, LFS_MB_2R, cell-based, cisplatin combos, synergistic combos for chromothripsis tumors (AID 1671457); conditions: LFS_MB_2R medulloblastoma cells, stronger effect = higher value;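 also: cells exposed to compound for four days before readout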
[10] = UWB1.289_BRCA1 ovarian cancer growth, cell-based, BGB or cisplatin combinations (AID 1671459); conditions: UWB1.289 BRCA1 ovarian carcinoma, drug combinations, stronger effect = higher value
[11] = drug combination toxicity in non-malignant astrocytes – cell-based, BGB or cisplatin IC20 combos, cytotoxicity control for chromothriptic childhood tumor combination screen (AID 1671460); conditions: Human astrocytes, viability inhibition, drug combinations, at 0.5 µM, stronger effect = higher value;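 also: cells exposed to compounds for 96 hours before viability readout; 0% = vehicle and 100% = killing control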
[12] = BT084 cell growth, single and combined drugs, ICGC_MB145, cisplatin and BGB IC40 combos (AID 1671461); conditions: BT084 medulloblastoma cells, drug combinations, stronger effect = higher value;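 also: cells exposed to drugs for 96 hours; 0% = vehicle DMSO and 100% = high DMSO full killing control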
[13] = RCMB18 cell growth, single agent and combined, cisplatin and BGB IC40 combos (AID 1671462); conditions: RCMB18 medulloblastoma cells, stronger effect = higher value;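 also: cells exposed to compound for four days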
[14] = CRL1545 cell growth, single agent and combined, cisplatin and BGB IC20 combos (AID 1671464); conditions: CRL1545 osteosarcoma cells, stronger effect = higher value;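 also: cells exposed to compound for 96 hours before readout; 0% = vehicle DMSO and 100% = high DMSO killing control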
[15] = molecular target: ATP-dependent translocase ABCB1 (Homo sapiens) (UniProt P08183); test: P-glycoprotein substrate transport blockade – cell-based (AID 377; in the data active = fluorescence slope change above about 50%); conditions: MDR1-expressing cells, fluorescent substrate accumulation slope; stronger effect = higher value; concentration not given here
Sequence of ATP-dependent translocase ABCB1 (Homo sapiens) (P08183 whole entry, looked up): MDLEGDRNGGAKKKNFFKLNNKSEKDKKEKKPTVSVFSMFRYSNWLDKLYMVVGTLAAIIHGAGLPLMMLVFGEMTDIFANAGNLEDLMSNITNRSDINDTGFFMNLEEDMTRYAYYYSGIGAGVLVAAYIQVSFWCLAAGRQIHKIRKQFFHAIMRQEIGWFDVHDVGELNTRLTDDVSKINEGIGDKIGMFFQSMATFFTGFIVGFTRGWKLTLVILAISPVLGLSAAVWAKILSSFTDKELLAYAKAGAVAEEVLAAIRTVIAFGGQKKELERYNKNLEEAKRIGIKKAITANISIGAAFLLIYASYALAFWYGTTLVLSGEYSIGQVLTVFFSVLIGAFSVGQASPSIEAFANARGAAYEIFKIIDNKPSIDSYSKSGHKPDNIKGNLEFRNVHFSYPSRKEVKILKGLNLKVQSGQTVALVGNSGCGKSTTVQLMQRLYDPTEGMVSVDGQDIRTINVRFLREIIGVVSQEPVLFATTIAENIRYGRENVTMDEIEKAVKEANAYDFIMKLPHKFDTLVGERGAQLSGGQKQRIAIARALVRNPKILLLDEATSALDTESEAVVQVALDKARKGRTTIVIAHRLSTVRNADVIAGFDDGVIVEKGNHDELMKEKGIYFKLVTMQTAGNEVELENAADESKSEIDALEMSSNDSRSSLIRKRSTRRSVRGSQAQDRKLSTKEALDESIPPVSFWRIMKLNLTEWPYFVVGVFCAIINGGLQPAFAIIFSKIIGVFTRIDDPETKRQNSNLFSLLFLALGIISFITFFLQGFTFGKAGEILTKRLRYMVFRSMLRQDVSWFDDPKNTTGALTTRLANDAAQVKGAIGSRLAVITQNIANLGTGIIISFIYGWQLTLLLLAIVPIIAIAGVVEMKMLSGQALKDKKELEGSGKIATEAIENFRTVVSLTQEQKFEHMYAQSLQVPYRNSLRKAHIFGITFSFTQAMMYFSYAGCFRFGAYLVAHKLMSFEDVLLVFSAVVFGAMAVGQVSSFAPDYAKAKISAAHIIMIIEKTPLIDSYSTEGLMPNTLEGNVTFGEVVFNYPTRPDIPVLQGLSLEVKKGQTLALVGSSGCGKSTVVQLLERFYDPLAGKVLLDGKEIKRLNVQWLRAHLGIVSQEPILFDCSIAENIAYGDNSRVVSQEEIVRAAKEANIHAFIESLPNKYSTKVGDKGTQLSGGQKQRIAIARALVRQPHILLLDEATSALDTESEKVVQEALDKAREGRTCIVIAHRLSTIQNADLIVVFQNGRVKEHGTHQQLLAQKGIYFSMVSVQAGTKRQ

[16] = viability loss in pontine glioma line – cell-based, SU-DIPG-XIII, MIPE5.0, CellTiter-Glo, qHTS, dose response (AID 1347064; cut-off not given, nearly all actives have AC50 up to about 23 µM;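 as to AC50: cells exposed to compound for 48 hours before the viability read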); conditions: CellTiter-Glo ATP luminescence
[17] = viability loss in pontine glioma line – cell-based, SU-DIPG-XXV, MIPE5.0, CellTiter-Glo, qHTS, dose response (AID 1347065; cut-off not given, nearly all actives have AC50 up to about 26 µM;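 also: cells exposed to compound for 48 hours before ATP readout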); conditions: CellTiter-Glo ATP luminescence
[18] = JHH-DIPG-1 glioma cell viability, MIPE5.0 library, CellTiter-Glo luminescence, qHTS (AID 1347067; cut-off not given, nearly all actives have AC50 up to about 26 µM;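 also: cells exposed to compound for 48 hours before readout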); conditions: JHH-DIPG-1 glioma viability, CellTiter-Glo ATP luminescence
[19] = growth inhibition of DIPG cells – cell-based, MIPE5.0 library, qHTS (AID 1347068; cut-off not given, nearly all actives have IC50 up to about 30 µM;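 as to IC50: cells exposed to compound for 48 hours before viability readout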); conditions: SU-DIPG-XXV viability
[20] = molecular target: Mitogen-activated protein kinase 7 (Homo sapiens) (UniProt Q13164); test: Gal4-ERK5 driven luciferase induction – cell-based, HTS, primary screen (AID 1508626;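 active = luciferase signal above three times the same-plate solvent-only control wells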;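 also: luciferase driven by Gal4-ERK5 fusion binding five Gal4 sites before minimal TATA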); conditions: HeLa Gal4-ERK5 transactivation, 18 h, at 5 µM, stronger effect = higher value
Sequence of Mitogen-activated protein kinase 7 (Homo sapiens) (Q13164 whole entry, looked up, the tested form may be a part): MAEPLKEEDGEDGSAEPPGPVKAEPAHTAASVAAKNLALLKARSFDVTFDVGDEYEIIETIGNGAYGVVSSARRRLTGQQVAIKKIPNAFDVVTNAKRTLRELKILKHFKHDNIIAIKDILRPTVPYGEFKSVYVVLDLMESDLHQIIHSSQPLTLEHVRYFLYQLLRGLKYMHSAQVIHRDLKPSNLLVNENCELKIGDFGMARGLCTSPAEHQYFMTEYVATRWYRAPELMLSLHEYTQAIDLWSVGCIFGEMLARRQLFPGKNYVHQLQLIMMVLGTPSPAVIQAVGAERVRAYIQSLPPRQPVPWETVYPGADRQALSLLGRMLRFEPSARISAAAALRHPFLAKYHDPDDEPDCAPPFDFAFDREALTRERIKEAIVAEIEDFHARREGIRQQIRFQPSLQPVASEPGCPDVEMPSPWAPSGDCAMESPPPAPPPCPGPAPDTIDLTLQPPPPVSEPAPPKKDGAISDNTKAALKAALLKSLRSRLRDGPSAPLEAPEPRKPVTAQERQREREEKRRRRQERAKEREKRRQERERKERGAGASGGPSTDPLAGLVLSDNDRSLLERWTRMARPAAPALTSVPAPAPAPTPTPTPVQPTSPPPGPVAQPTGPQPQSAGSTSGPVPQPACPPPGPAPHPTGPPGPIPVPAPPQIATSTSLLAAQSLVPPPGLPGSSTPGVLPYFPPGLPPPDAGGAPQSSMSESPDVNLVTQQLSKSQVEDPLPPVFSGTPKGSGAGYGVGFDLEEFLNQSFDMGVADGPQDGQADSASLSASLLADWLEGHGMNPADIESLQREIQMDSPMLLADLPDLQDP

[21] = measured here: combination with BGB IC40, at 0.05 µM
[22] = measured here: combination with cisplatin, at 0.5 µM
[23] = measured here: combination with cisplatin, at 5 µM
[24] = measured here: combination with BGB at IC20, at 0.5 µM
[25] = measured here: combination with cisplatin at IC20, at 0.5 µM
[26] = measured here: combo with BGB at IC20, at 0.5 µM
[27] = measured here: combo with cisplatin at IC20, at 0.5 µM
[28] = measured here: inhibition with BGB combination, at 0.05 µM
[29] = measured here: inhibition with cisplatin combination, at 0.05 µM
[30] = BGB combination, concentration series, at 5 µM
[31] = cisplatin combination, concentration series, at 5 µM
[32] = measured here: combo with BGB IC20
[33] = measured here: combo with cisplatin IC20
[34] = cisplatin combination, at 0.5 µM
[35] = measured here: BGB IC40 combination 0.05 uM, at 0.05 µM
[36] = measured here: BGB IC40 combination, at 0.05 µM
[37] = measured here: with BGB IC20 combination, at 0.5 µM
[38] = measured here: with cisplatin IC20 combination, at 0.5 µM

In the case of `COc1c(C)c2c(c(O)c1C/C=C(\C)CCC(=O)OCCN1CCOCC1)C(=O)OC2`, the outcome [1] is reported as “inactive” and the z-score [2] is reported as 1.7 (inactive).

With `CN1CCN(c2c(F)cc3c(=O)c(C(=O)O)cn4c3c2OCN4C)CC1` the outcome [3] was “inactive”, the outcome [4] was “inactive” and the outcome [1] was “inactive”. The inhibition ([5]; at 0.5 µM) was -24.2% (inactive), the inhibition [5, 21] was -29.1% and the inhibition [5, 22] was -7.67%. The inhibition [5, 23] was 23.6%, the inhibition ([6]; at 0.5 µM) was -52.3% (inactive) and the inhibition [6, 24] was -51%. For the same compound, the inhibition [6, 25] was -59.8%, the inhibition ([7]; at 0.5 µM) was -2.64% (inactive) and the inhibition [7, 26] was 4.92%. For the same compound, the inhibition [7, 27] was 0.073%, the inhibition ([8]; at 0.5 µM) was -1.17% (inactive) and the inhibition [8, 28] was -15.9%. The inhibition [8, 29] was 9.55%, the inhibition ([9]; at 0.5 µM) was -13.7% (inactive) and the inhibition [9, 22] was -20.3%. The inhibition [9, 23] was -60.6%, the inhibition [10, 30] was 1.13% and the inhibition ([10]; at 0.5 µM) was 0.06% (inactive). For the same compound, the inhibition [10, 31] was 8.22%, the inhibition [11] was 6.55% (inactive) and the inhibition [11, 32] was 4.16%. For the same compound, the inhibition [11, 33] was 12.5%, the inhibition ([12]; at 0.5 µM) was -6.03% (inactive) and the inhibition [12, 34] was -9.98%. The inhibition ([12]; cisplatin combination, at 5 µM) was 4.69%, the inhibition [12, 35] was 6.42% and the inhibition ([12]; single agent, at 5 µM) was -5.93%. The inhibition ([13]; at 0.5 µM) was -12.6% (inactive), the inhibition ([13]; cisplatin combo, at 5 µM) was -14.3% and the inhibition [13, 36] was -20.1%. The inhibition [13, 22] was -5.19%, the inhibition ([13]; single agent, at 5 µM) was -1.41% and the inhibition ([14]; at 0.5 µM) was -1.5% (inactive). For the same compound, the inhibition [14, 37] was -0.247%, the inhibition [14, 38] was -4.44% and the inhibition ([14]; single agent, at 0.05 µM) was -8.36%. The inhibition ([14]; single agent, at 5 µM) was 2.43%.

With `N=C(N=C(N)N)N1CCOCC1` the fluorescence slope change [15] was 25.2% (inactive), the outcome [4] was “inactive” and the outcome [1] was “inactive”. For the same compound, the z-score [2] was 0.495 (inactive), the inhibition ([5]; at 0.5 µM) was -2.71% (inactive) and the inhibition [5, 21] was 2.02%. For the same compound, the inhibition [5, 22] was 8.46%, the inhibition [5, 23] was -12.4% and the inhibition ([6]; at 0.5 µM) was -24.9% (inactive). For the same compound, the inhibition [6, 24] was -15.5%, the inhibition [6, 25] was -34.6% and the inhibition ([7]; at 0.5 µM) was -2.36% (inactive). For the same compound, the inhibition [7, 26] was 3.57%, the inhibition [7, 27] was -15.2% and the inhibition ([8]; at 0.5 µM) was 6.16% (inactive). For the same compound, the inhibition [8, 28] was -1.97%, the inhibition [8, 29] was 3.05% and the inhibition ([9]; at 0.5 µM) was 6.81% (inactive). The inhibition [9, 22] was 8.19%, the inhibition [9, 23] was -31.5% and the inhibition [10, 30] was 1.52%. The inhibition ([10]; at 0.5 µM) was 3.22% (inactive), the inhibition [10, 31] was 4.22% and the inhibition [11] was 2.04% (inactive). The inhibition [11, 32] was 7.42%, the inhibition [11, 33] was -4.5% and the inhibition ([12]; at 0.5 µM) was 3.57% (inactive). For the same compound, the inhibition [12, 34] was -9.16%, the inhibition ([12]; cisplatin combination, at 5 µM) was 7.43% and the inhibition [12, 35] was 0.739%. The inhibition ([12]; single agent, at 5 µM) was -12.3%, the inhibition ([13]; at 0.5 µM) was 5.29% (inactive) and the inhibition ([13]; cisplatin combo, at 5 µM) was -26%. The inhibition [13, 36] was -14.8%, the inhibition [13, 22] was 25.2% and the inhibition ([13]; single agent, at 5 µM) was -13.7%. For the same compound, the inhibition ([14]; at 0.5 µM) was 2.6% (inactive), the inhibition [14, 37] was -18.7% and the inhibition [14, 38] was 11.3%. It also gave an inhibition ([14]; single agent, at 0.05 µM) of 0.225% and an inhibition ([14]; single agent, at 5 µM) of 8.11%.

For `O=[N+]([O-])c1ccc(O)c2ncccc12`, the AC50 [16] was 3320 nM (active), the AC50 [17] was 9340 nM (active) and the AC50 [18] was 2950 nM (active). The IC50 [19] was 23500 nM (active).

With `CC(C)(Oc1ccc(C2CC2(Cl)Cl)cc1)C(=O)O` (stereo not drawn) the outcome [3] was “inactive”, the outcome [16] was “inactive” and the outcome [17] was “inactive”. The outcome [1] was “inactive”, the outcome [18] was “inactive” and the outcome [19] was “inactive”. The z-score [2] was 0.695 (inactive).

With `CC(=O)Oc1cc(C(C)C)c(OCCN(C)C)cc1C` the z-score [2] was 0.335 (inactive).

For `NCCCNCCSP(=O)(O)O`, the luciferase signal [20] was 52 AU (inactive) and the z-score [2] was 0.585 (inactive) and 0.25 (inactive).

For `CC(C)Cn1cnc2c(N)nc3ccccc3c21`, the AC50 [3] was 18700 nM (active), the AC50 [4] was 20900 nM (active) and the outcome [16] was “inactive”. The outcome [1] was “inactive”, the outcome [18] was “inactive” and the outcome [19] was “inactive”. For the same compound, the z-score [2] was 0.245 (inactive).

For `CNCCCC1c2ccccc2C=Cc2ccccc21`, the luciferase signal [20] was 40 AU (inactive) and the z-score [2] was -1.15 (inactive).

With `COc1cc2c(c(OC)c1OC)-c1ccc(OC)c(=O)cc1[C@@H](NC(C)=O)CC2` the fluorescence slope change [15] was 7.7% (inactive), the AC50 [3] was 105 nM (active) and the outcome [4] was “inactive”. The AC50 [16] was 52.5 nM (active), the AC50 [17] was 41.7 nM (active) and the AC50 [18] was 29.5 nM (active). The IC50 [19] was 46.8 nM (active), the luciferase signal [20] was 88 AU (inactive) and the z-score [2] was -0.69 (inactive).

In the case of `COc1cccc2c1C(=O)c1c(O)c3c(c(O)c1C2=O)C[C@@](O)(C(C)=O)C[C@@H]3O[C@H]1C[C@H](N)[C@H](O)[C@H](C)O1`, the AC50 [3] is reported as 33.2 nM (active), the AC50 [4] is reported as 46.9 nM (active) and the AC50 [16] is reported as 742 nM (active). For the same compound, the AC50 [17] was 742 nM (active), the AC50 [18] was 742 nM (active) and the IC50 [19] was 3320 nM (active). For the same compound, the luciferase signal [20] was 300 AU (active) and the z-score [2] was -2.16 (inactive).
